Source: PubChem BioAssay

Tested on: Human papillomavirus type 1a protein E7 (residues 44-93)
Assay: HPV1a E7 fragment binders on microarrays, primary screen, biochemical, small-molecule microarray, residues 44-93, 635 nm fluorescence (AID 1108);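 note: E7 fragment applied at 1 µg/mL in TBST for 1 h at 4 C; score combines spot fluorescence with its signal to noise ratio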
Settings: small-molecule microarray binding, fluorescence 635 nm; higher = more signal

Row | Compound | composite z-score
1 | Cc1ccc(S[C@]2(C(=O)NC(C)C)CC(=O)N(C3Cc4ccccc4C3)[C@@H]2c2ccc(CO)cc2)cc1 | 0.951
2 | [N-]=[N+]=NCc1ccccc1C[C@]1(C(N)=O)N=C(c2ccc(OCCCO)cc2)O[C@H]1c1ccccc1CN=[N+]=[N-] | 0.842
3 | C[N+](C)(C)CCCC[C@@H]1NC(=O)[C@H]2C[C@@H](C(=O)NCc3ccc(F)cc3)[C@@H](c3cccc(OCCO)c3)N2C1=O | 0.276
4 | C=CCC(OC(C)=O)[C@@H]1[C@@H](N(Cc2ccc(-c3ccccc3)cc2)C(=O)c2ccc(-c3ccccc3)cc2)c2cc(OCCCO)ccc2N1C(=O)Cc1ccc(OC)cc1 (stereo partly drawn) | 0.273
5 | CO[C@@H]1COC(=O)CC=C[C@@H](C)[C@H](OC)COC(=O)CC=C[C@H]1C | -0.255
6 | O=C(NCc1ccccc1)[C@@]1(CCS(=O)(=O)c2ccccc2)COC(c2ccc(OCCCO)cc2)=N1 | 0.623
7 | C=C(CCCC)/C(=C/C[C@@H](OC(=O)c1ccncc1)c1cccc(OCCO)c1)c1cc(C(=O)OC)ccc1OC | -0.414
8 | CC(C)[Si]1(C(C)C)OCc2cc(C3CC3)nc(-c3ccccc3)c21 | -0.84
9 | C=CCOC(=O)[C@@H]1[C@H]2C(=O)O[C@H](c3ccccc3)[C@H](c3ccccc3)N2[C@H](c2ccc(OCCOC(=O)[C@H]3C[C@H]4C(=O)N[C@@H](CCCCNC(C)=O)C(=O)N4[C@H]3c3ccc(O)cc3)cc2)[C@@]12C(=O)Nc1ccc(I)cc12 | 1.39
10 | CC(C)N1CC=CC23O[C@@H]4/C=C\CCCOC(=O)C4[C@H]2C(=O)N(CCCCCO)[C@@H]3C1=O (stereo partly drawn) | -1.46
11 | O=C1O[C@@H](c2ccccc2)[C@@H](c2ccccc2)N2[C@@H](c3ccc(OCCO)cc3)[C@]3(C(=O)Nc4ccc(C#CCCO)cc43)[C@@H](C(=O)N3CCN(c4ncccn4)CC3)[C@H]12 | 1.44
12 | COC(=O)[C@@]1(Cc2ccc(OC)cc2)[C@H]2c3cc(C(=O)N(C)C)n(CCc4ccc(OC)c(Br)c4)c3C[C@H]2CN1C(=O)c1ccccc1 | 1.33
13 | CSCC[C@@H]1NC(=O)CC=C[C@@H](C)COC(=O)[C@H](CCSC)NC(=O)CC=C[C@@H](C)COC1=O | -0.507
14 | CO[C@@H]1COC(=O)CC=C[C@H](C)COC(=O)[C@H](Cc2ccccc2)NC(=O)CC=C[C@H]1C | -0.416
15 | CC(C)(C)OC(=O)CC[C@]1(C(=O)NCCN2CCOCC2)N=C(c2ccc(OCCCO)cc2)O[C@H]1c1ccccc1CN=[N+]=[N-] | 0.309
16 | CO[C@H]1O[C@H](CO)[C@@H](OC(=O)Nc2ccc3c(c2)OCO3)[C@H](OC(=O)Nc2ccccc2)[C@@H]1OC(=O)Nc1ccccc1 | 1.45
17 | CCc1cccc(NC(=O)O[C@H]2[C@H](OC(=O)Nc3ccccc3)[C@@H](OC(=O)Nc3ccccc3)[C@@H](OC)O[C@@H]2CO)c1 | 1.51
18 | CC(C)(C)OC(=O)CC[C@@]1(C(=O)NCc2ccccc2)N=C(c2ccc(OCCCO)cc2)O[C@@H]1c1ccccc1 | 1.33
19 | C=CCNC(=O)[C@H]1[C@@H]2C(=O)O[C@@H](c3ccccc3)[C@@H](c3ccccc3)N2[C@@H](c2ccccc2OCCO)[C@]12C(=O)N(C(=O)OCCOC)c1ccc(C#CCNC(N)=O)cc12 | 0.0146
20 | CC(=O)NCCCC[C@@H]1NC(=O)[C@@H]2C[C@H](C(=O)NCCCCCCN(C)C)[C@H](c3ccc(O)cc3)N2C1=O | -0.0336
21 | CCCC=C(CCC)[C@@H](NC(=O)c1ccccc1)c1ccccc1 | 0.0084
22 | C=CCC(OC(C)=O)[C@@H]1[C@@H](N(Cc2ccc(-c3cccc(C(F)(F)F)c3)o2)C(=O)Cc2ccc(F)cc2)c2cc(OCCCO)ccc2N1C(=O)c1ccc(-c2ccccc2)cc1 (stereo partly drawn) | -0.741
23 | CO[C@H]1COC(=O)[C@@H](C)NC(=O)CC=C[C@@H](C)[C@H](OC)COC(=O)CC=C[C@@H]1C | -0.0307
24 | COc1ccc([Si](C)(C)[C@H]2[C@H](CCO)O[C@@]3(C(=O)N(Cc4ccccc4)c4ccc(N5C(=O)c6cccc7cccc5c67)cc43)[C@@H]2C)cc1 | -0.137
25 | O=C/C=C/c1ccc(/C=C/c2ccccc2)cc1 | -1.48
26 | O=C(CS)NCCCCCNC(=O)[C@H]1C[C@H]2C(=O)N3CCC[C@H]3C(=O)N2[C@H]1c1ccc(O)cc1 | -0.295
27 | CO[C@H]1COC(=O)[C@H](C)NC(=O)CC=C[C@@H](C)[C@H](NS(=O)(=O)c2ccc(C)cc2)COC(=O)CC=C[C@@H]1C | -0.9
28 | O=C1C[C@@](C(=O)NC2CC2)(c2ccc([N+](=O)[O-])cc2)[C@@H](c2ccc(CO)cc2I)N1CC12CC3CC(CC(C3)C1)C2 | 1.37
